{"source": "PubChem BioAssay", "note": "Results with a measured potency or affinity are listed apart. Calls of active or inactive are those of the source. The rule behind the calls is not given here."}
{"test": "A549 cell cytotoxicity, dose response, cytotoxicity control, plate reader, cherry-pick, antagonist series (AID 743412)", "conditions": "series mostly up to 26 µM"}
{"smiles": "O=S1(=O)CCOC[C@H](CC2CCCCC2)N1Cc1ccccc1F", "outcome": "inactive"}
{"smiles": "C[C@H](CO)N1C[C@H](C)[C@@H](CN(C)S(=O)(=O)c2cccs2)Oc2c(cccc2N(C)C)C1=O", "outcome": "inactive"}
{"smiles": "Cc1ccc(-c2nc(-c3ccccn3)no2)cc1[N+](=O)[O-]", "outcome": "inactive"}
{"smiles": "CC(C)NC(=O)Nc1ccc2c(c1)C(=O)N([C@H](C)CO)C[C@@H](C)[C@H](CN(C)S(C)(=O)=O)OCCCC[C@H](C)O2", "outcome": "inactive"}
{"smiles": "CC(=O)c1ccc(S(=O)(=O)N2CCC(NC(=O)Nc3cccc(F)c3)CC2)cc1", "outcome": "inactive"}
{"smiles": "CO[C@@H]1CN(C)C(=O)c2ccc(NC(=O)C3CC3)cc2OC[C@@H](C)NC[C@@H]1C", "outcome": "inactive"}
{"smiles": "O=C(NCCOc1ccccc1)[C@@H]1CCCN1C(=O)c1cccs1", "outcome": "inactive"}
{"smiles": "COc1ccc(-c2nc(N)n(C(=O)c3cccs3)n2)cc1", "outcome": "inactive"}
{"smiles": "COc1ccccc1C=NNC(=O)c1ccncc1", "outcome": "inactive"}
{"smiles": "C[C@H](CO)N1C[C@H](C)[C@H](CN(C)Cc2ccccc2)Oc2c(NS(=O)(=O)c3cn(C)cn3)cccc2C1=O", "outcome": "inactive"}
{"smiles": "CCc1nnc2cccc(Cl)n12", "outcome": "inactive"}
{"smiles": "Cc1ccc(C(=O)Nc2ccc3c(c2)OCCO3)c(Cl)c1", "outcome": "inactive"}
{"smiles": "Cc1ccc2nc(-c3ccc(NC(=O)c4cccnc4)cc3)oc2c1", "outcome": "inactive"}
{"smiles": "O=C(Nc1nc2c(s1)CCCC2)C1COc2ccccc2O1", "note": "(stereo unspecified)", "outcome": "inactive"}
{"smiles": "C[C@@H]1CN([C@H](C)CO)C(=O)c2cc(C#CCN(C)C)cnc2O[C@@H]1CN(C)C(=O)CN1CCOCC1", "outcome": "inactive"}
{"smiles": "Cc1ccc(NC(=O)c2ncn(CC(=O)NCc3ccc4[nH]ccc4c3)n2)cc1C", "outcome": "inactive"}
